# Test results: PMC5540273 (PLoS ONE, 2017)
# Values joined by “and” are separate entries in the source; they are usually repeats but may differ in a detail not shown here. Equal values may be shown once. Read-outs that look alike come from different tables or passages of the source.
# How the values were obtained:
# [1] = tested on: PIKFYVE; details: concentration: 1 μM, replicates: in singlicate, n = 1
# [2] = tested on: PIM1; details: concentration: 1 μM, replicates: in singlicate, n = 1
# [3] = tested on: PIM2; details: concentration: 1 μM, replicates: in singlicate; n = 1
# [4] = tested on: PIM3; details: concentration: 1 μM, replicates: in singlicate, n = 1
# [5] = tested on: PIP5K1A; details: concentration: 1 μM, replicates: in singlicate, n = 1
# [6] = tested on: PIP5K1C; details: concentration: 1 μM, replicates: in singlicate, n = 1
# [7] = tested on: PIP5K2B; details: concentration: 1 μM, replicates: in singlicate, n = 1
# [8] = tested on: T1, PIP5K2C; details: concentration: 1 μM, replicates: in singlicate, n = 1
# T1 construct: gene PIP4K2C
# [9] = tested on: T2, PKAC-alpha; details: concentration: 1 μM, replicates: in singlicate, n = 1
# T2 construct: gene PRKACA
# [10] = tested on: T3, PKAC-beta; details: concentration: 1 μM, replicates: in singlicate, n = 1
# T3 construct: gene PRKACB
# [11] = tested on: PKMYT1; details: concentration: 1 μM, replicates: in singlicate, n = 1
# [12] = tested on: PKN1; details: concentration: 1 μM, replicates: in singlicate, n = 1
# [13] = tested on: PKN2; details: concentration: 1 μM, replicates: in singlicate, n = 1
# [14] = tested on: PLK1; details: concentration: 1 μM, replicates: in singlicate, n = 1
# [15] = tested on: PLK2; details: concentration: 1 μM, replicates: in singlicate, n = 1
# [16] = tested on: PLK3; details: concentration: 1 μM, replicates: in singlicate, n = 1
# [17] = tested on: PLK4; details: concentration: 1 μM, replicates: in singlicate, n = 1
# [18] = tested on: PRKCD; details: concentration: 1 μM, replicates: in singlicate, n = 1
# [19] = tested on: PRKCE; details: concentration: 1 μM, replicates: in singlicate, n = 1
# [20] = tested on: PRKCH; details: concentration: 1 μM, replicates: in singlicate, n = 1
# 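Further: KINOMEscan kinase panel screen.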
compound,measurement,setting,value
O=c1cc(N2CCOCC2)nc2n(Cc3cccc(Cl)c3Cl)c(C3CC3)nn12 [GSK2358994],%Inh,[1],0%
same,%Inh,[2],0%
same,%Inh,[3],22%
same,%Inh,[4],0%
same,%Inh,[5],0%
same,%Inh,[6],0%
same,%Inh,[7],0%
same,%Inh,[8],0%
same,%Inh,[9],25%
same,%Inh,[10],5%
same,%Inh,[11],0%
same,%Inh,[12],2%
same,%Inh,[13],0%
same,%Inh,[14],0%
same,%Inh,[15],0%
same,%Inh,[16],16%
same,%Inh,[17],9%
same,%Inh,[18],0%
same,%Inh,[19],33%
same,%Inh,[20],0%
COc1ccc(Nc2nccc(N3CCC(NC(=O)Nc4cccc(C(C)=O)c4)C3)n2)cc1 (centres unmarked) [GSK1379731],%Inh,[1],0%
same,%Inh,[2],0%
same,%Inh,[3],0%
same,%Inh,[4],0%
same,%Inh,[5],0%
same,%Inh,[6],24%
same,%Inh,[7],12%
same,%Inh,[8],3%
same,%Inh,[9],2%
same,%Inh,[10],0%
same,%Inh,[11],0%
same,%Inh,[12],3%
same,%Inh,[13],0%
same,%Inh,[14],7%
same,%Inh,[15],0%
same,%Inh,[16],0%
same,%Inh,[17],0%
same,%Inh,[18],0%
same,%Inh,[19],0%
same,%Inh,[20],0%
CNc1ncnc2[nH]ncc12 [SKF-18355],%Inh,[1],11%
same,%Inh,[2],0%
same,%Inh,[3],8%
same,%Inh,[4],0%
same,%Inh,[5],22%
same,%Inh,[6],0%
same,%Inh,[7],0%
same,%Inh,[8],0%
same,%Inh,[9],31%
same,%Inh,[10],16%
same,%Inh,[11],1%
same,%Inh,[12],0%
same,%Inh,[13],2%
same,%Inh,[14],31%
same,%Inh,[15],12%
same,%Inh,[16],23%
same,%Inh,[17],6%
same,%Inh,[18],0%
same,%Inh,[19],12%
same,%Inh,[20],0%
O=C(Nc1cccc(-c2nn3ncccc3c2-c2ccnc(Nc3cccc(C(F)(F)F)c3)n2)c1)c1c(F)cccc1F [GSK299495],%Inh,[1],15%
same,%Inh,[2],0%
same,%Inh,[3],0%
same,%Inh,[4],0%
same,%Inh,[5],18%
same,%Inh,[6],37%
same,%Inh,[7],100%
same,%Inh,[8],68%
same,%Inh,[9],12%
same,%Inh,[10],6%
same,%Inh,[11],9%
same,%Inh,[12],0%
same,%Inh,[13],0%
same,%Inh,[14],0%
same,%Inh,[15],0%
same,%Inh,[16],2%
same,%Inh,[17],0%
same,%Inh,[18],0%
same,%Inh,[19],14%
same,%Inh,[20],16%
COCCNC(=O)c1ccc(-c2cc(C(=O)NC3CC3)cc(F)c2C)cc1 [GW868318],%Inh,[1],43%
same,%Inh,[2],15%
same,%Inh,[3],3%
same,%Inh,[4],29%
same,%Inh,[5],1%
same,%Inh,[6],0%
same,%Inh,[7],0%
same,%Inh,[8],0%
same,%Inh,[9],9%
same,%Inh,[10],37%
same,%Inh,[11],10%
same,%Inh,[12],0%
same,%Inh,[13],20%
same,%Inh,[14],66%
same,%Inh,[15],46%
same,%Inh,[16],33%
same,%Inh,[17],34%
same,%Inh,[18],15%
same,%Inh,[19],36%
same,%Inh,[20],0%
Cl.Cl.Cl.Fc1ccc(-c2ncn(C3CCNCC3)c2-c2ccnc(Nc3ccccc3)n2)cc1 [SB-238039],%Inh,[1]; 1 µM,5% and 24%
same,%Inh,[2]; 1 µM,15% and 2%
same,%Inh,[3],0%
same,%Inh,[4]; 1 µM,19% and 0%
same,%Inh,[5]; 1 µM,46% and 0%
same,%Inh,[6]; 1 µM,25% and 0%
same,%Inh,[7]; 1 µM,24% and 0%
same,%Inh,[8]; 1 µM,48% and 41%
same,%Inh,[9]; 1 µM,64% and 46%
same,%Inh,[10]; 1 µM,73% and 65%
same,%Inh,[11]; 1 µM,0% and 1%
same,%Inh,[12]; 1 µM,0% and 9%
same,%Inh,[13]; 1 µM,0% and 24%
same,%Inh,[14]; 1 µM,4% and 0%
same,%Inh,[15]; 1 µM,6% and 0%
same,%Inh,[16]; 1 µM,15% and 0%
same,%Inh,[17]; 1 µM,7% and 26%
same,%Inh,[18]; 1 µM,66% and 28%
same,%Inh,[19]; 1 µM,69% and 29%
same,%Inh,[20]; 1 µM,58% and 19%
Cc1ccc(C(=O)NCC(N)=O)cc1-n1c(C)cc(OCc2ccc(F)cc2F)c(Br)c1=O,%Inh,[1],20%
same,%Inh,[2],23%
same,%Inh,[3],19%
same,%Inh,[4],17%
same,%Inh,[5],14%
same,%Inh,[6],46%
same,%Inh,[7],0%
same,%Inh,[8],31%
same,%Inh,[9],7%
same,%Inh,[10],0%
same,%Inh,[11],22%
same,%Inh,[12],6%
same,%Inh,[13],0%
same,%Inh,[14],0%
same,%Inh,[15],0%
same,%Inh,[16],0%
same,%Inh,[17],0%
same,%Inh,[18],33%
same,%Inh,[19],2%
same,%Inh,[20],1%
